The record followed here is the antibiotic and cytotoxicity screens of Wong et al. (2023).

Molecules are shown by their SMILES. The campaign covered roughly 39,000 compounds. About 1,500 (3.8%) were called active. The full list was thinned out, with actives kept by preference.

The assay relates to HSkMC (human skeletal muscle cells). In words: cytotoxicity call (relative viability < 0.9). As to conditions: 10 µM.
Consider `C[C@H](CO)N1C[C@H](C)[C@@H](CN(C)C)OCCCC[C@H](C)Oc2ccc(NC(=O)Nc3cccc4ccccc34)cc2C1=O`, for which the cytotoxicity call is “inactive”.

For `O=C1CN(S(=O)(=O)Cc2ccccc2)C[C@H]2[C@H](c3ccc(C#Cc4ccc(F)cc4)cc3)[C@@H](CO)N12`, the cytotoxicity call is “active”.

In the case of `C[C@@H]1CN([C@H](C)CO)C(=O)c2cc(NC(=O)NC3CCCCC3)ccc2O[C@@H](C)CCCCO[C@@H]1CN(C)Cc1ccc2c(c1)OCO2`, the cytotoxicity call was “inactive”.

With `COc1cccc(NC(=O)N2C[C@@H](O)COC[C@H]3O[C@H](CC(=O)NCCCN4CCOCC4)CC[C@@H]32)c1`, the cytotoxicity call is “inactive”.

As for `Cc1ccc2sc(N(CCCN(C)C)C(=O)c3ccc(S(=O)(=O)N(C)C4CCCCC4)cc3)nc2c1C`, the cytotoxicity call is “active”.

Consider `C[C@@H]1CN([C@H](C)CO)C(=O)Cc2cc(NC(=O)Nc3ccc(C(F)(F)F)cc3)ccc2O[C@H]1CN(C)Cc1ccncc1`, for which the cytotoxicity call was “inactive”.

Consider `Cc1noc(C)c1NC(=O)N(C)C[C@H]1Oc2c(NC(=O)C3CCOCC3)cccc2C(=O)N([C@H](C)CO)C[C@H]1C`, for which the cytotoxicity call is “inactive”.

On to `CCN1C(=O)S[C@@H](CC(=O)O)C1=O`, for which the cytotoxicity call is “inactive”.

For the compound `O=C(NCc1ccccc1)[C@@]1(CCS(=O)(=O)c2ccccc2)COC(c2ccc(OCCCO)cc2)=N1`, the cytotoxicity call is “inactive”.

With `C[C@@H]1CCCCO[C@@H](CN(C)CC2CC2)[C@H](C)CN([C@H](C)CO)C(=O)c2cc(NC(=O)Nc3ccc(C(F)(F)F)cc3)ccc2O1`, the cytotoxicity call is “inactive”.

Regarding `C[C@@H]1CCCCO[C@H](CN(C)CC2CCCCC2)[C@H](C)CN([C@@H](C)CO)C(=O)c2cc(NC(=O)Nc3ccccc3)ccc2O1`, the cytotoxicity call was “inactive”.

Turning to `COc1ccc(CN(C)C[C@H]2Oc3ccc(NC(=O)Nc4ccc(C(F)(F)F)cc4)cc3CC(=O)N([C@H](C)CO)C[C@H]2C)cc1`, the cytotoxicity call is “active”.

Take `C[C@@H]1CN([C@H](C)CO)C(=O)c2cccc(NC(=O)C3CC3)c2O[C@H]1CN(C)S(=O)(=O)c1cn(C)cn1`: the cytotoxicity call was “inactive”.

As for `C=CCC[C@@H](Cc1ccc(F)cc1)C(=O)O[C@H](CNC(=O)[C@@H](CC=C)CC(=O)N(CCO)Cc1ccccc1)c1ccccc1`, the cytotoxicity call was “active”.

As to `COc1ccc(S(=O)(=O)Nc2ccc3c(c2)C(=O)N([C@H](C)CO)C[C@H](C)[C@@H](CN(C)S(=O)(=O)c2ccc(OC)cc2)O3)cc1`, the cytotoxicity call was “inactive”.

Regarding `CCCCCCCCCCCCC[N+](C)(C)Cc1ccccc1.O.[Cl-]`, the cytotoxicity call is “active”.

As for `COCCCNC(=O)[C@@]1(Sc2ccc(C)cc2)CC(=O)N(Cc2ccccc2Cl)[C@@H]1c1ccc(CO)cc1`, the cytotoxicity call is “inactive”.

Take `COc1ccccc1C#Cc1ccc2c(c1)O[C@H](CN(C)Cc1cccnc1)[C@@H](C)CN([C@H](C)CO)S2(=O)=O`: the cytotoxicity call is “inactive”.

Regarding `C[C@H](CO)N1C[C@H](C)[C@@H](CN(C)Cc2ccc(-c3ccccc3)cc2)Oc2ccc(NC(=O)Nc3cccc4ccccc34)cc2CC1=O`, the cytotoxicity call was “inactive”.

As to `C[C@H](CO)N1C[C@H](C)[C@@H](CN(C)C(=O)Nc2cccc(F)c2)Oc2cc(C#CC3(O)CCCC3)ccc2S1(=O)=O`, the cytotoxicity call is “inactive”.

As for `O=C(O)c1ccnc2nc[nH]c12`, the cytotoxicity call was “inactive”.

For the compound `Cc1cccc(S(=O)(=O)N2C[C@@H](O)COC[C@@H]3O[C@H](CC(=O)NCCCN4CCOCC4)CC[C@H]32)c1`, the cytotoxicity call is “inactive”.

For `Cc1noc(C)c1NC(=O)Nc1cccc2c1O[C@H](CN(C)Cc1ccc(C(F)(F)F)cc1)[C@@H](C)CN([C@@H](C)CO)C2=O`, the cytotoxicity call is “inactive”.

With `C[C@@H]1CCCCO[C@@H](CN(C)Cc2ccc(C(F)(F)F)cc2)[C@@H](C)CN([C@H](C)CO)C(=O)c2cc(NC(=O)Nc3ccccc3)ccc2O1`, the cytotoxicity call was “inactive”.

With `CCOc1cc(C(C)(C)C)ccc1C1=N[C@@](C)(c2ccc(Cl)cc2)[C@@](C)(c2ccc(Cl)cc2)N1C(=O)N1CCN(CCCS(C)(=O)=O)CC1`, the cytotoxicity call is “active”.

Take `Cc1ccc(S(=O)(=O)N(C)C[C@H]2Oc3ccc(NC(=O)C4CC4)cc3C(=O)N([C@H](C)CO)C[C@@H]2C)cc1`: the cytotoxicity call was “inactive”.

As for `O=C(C[C@H]1C[C@H]2c3cc(NS(=O)(=O)c4ccc(F)cc4)ccc3O[C@H]2[C@@H](CO)O1)NC1CCCCC1`, the cytotoxicity call is “inactive”.

As to `C[C@H](CO)N1C[C@H](C)[C@@H](CN(C)Cc2ccc(C(=O)O)cc2)Oc2c(NC(=O)Nc3cccc4ccccc34)cccc2C1=O`, the cytotoxicity call was “inactive”.

Consider `O=C(Oc1cccc2cccnc12)c1ccccc1`, for which the cytotoxicity call is “inactive”.

As for `C[C@@H]1CN([C@H](C)CO)C(=O)c2cc(C#CC3(O)CCCC3)cnc2O[C@@H]1CN(C)C(=O)C1CCCCC1`, the cytotoxicity call is “inactive”.

`COC1C=COC2(C)Oc3c(C)c(O)c4c(O)c(c5c(nc6cc(C)ccn65)c4c3C2=O)NC(=O)C(C)=CC=CC(C)C(O)C(C)C(O)C(C)C(OC(C)=O)C1C` (centres undefined): the cytotoxicity call was “inactive”.

Consider `C[C@H]1CN([C@@H](C)CO)C(=O)c2cc(C#Cc3ccccn3)cnc2O[C@@H]1CN(C)C(=O)c1cnccn1`, for which the cytotoxicity call is “inactive”.

Take `C[C@@H]1CN([C@H](C)CO)C(=O)c2cc(NC(=O)Nc3ccccc3)ccc2O[C@@H]1CN(C)C(=O)Nc1ccc(C(F)(F)F)cc1`: the cytotoxicity call is “inactive”.

In the case of `C[C@H](CO)N1C[C@H](C)[C@@H](CN(C)Cc2ccccc2)Oc2c(NC(=O)Nc3ccc(C(F)(F)F)cc3)cccc2C1=O`, the cytotoxicity call was “inactive”.

Turning to `COc1ccc(-c2cccc(-c3nc(C(=O)NCC(F)(F)F)cc4c3[C@H](CCO)N([S@@](=O)C(C)(C)C)C4)c2)cc1`, the cytotoxicity call is “inactive”.

With `Cc1noc(C)c1NC(=O)N(C)C[C@H]1Oc2ccc(NC(=O)CCCN(C)C)cc2C(=O)N([C@@H](C)CO)C[C@@H]1C`, the cytotoxicity call is “inactive”.

Take `C=CCOC(=O)[C@H]1[C@@H]2C(=O)O[C@@H](c3ccccc3)[C@@H](c3ccccc3)N2[C@@H](c2ccc(OCCOC(=O)NCCCCCC(=O)NO)cc2)[C@@]12C(=O)Nc1ccccc12`: the cytotoxicity call is “inactive”.

Turning to `C[C@H](CO)N1C[C@H](C)[C@@H](CN(C)Cc2ccc3c(c2)OCO3)OCCCC[C@H](C)Oc2ccc(NC(=O)Nc3cccc4ccccc34)cc2C1=O`, the cytotoxicity call was “active”.

In the case of `C[C@H](CO)N1C[C@H](C)[C@H](CN(C)Cc2ccc(Oc3ccccc3)cc2)Oc2ccc(NC(=O)Cc3cn(C)c4ccccc34)cc2C1=O`, the cytotoxicity call was “active”.

As to `C[C@H](CO)N1C[C@H](C)[C@H](CN(C)S(=O)(=O)c2ccc(F)cc2)Oc2ncc(C#CCN(C)C)cc2C1=O`, the cytotoxicity call is “inactive”.

Turning to `C=CCC[C@@H](Cc1ccc(F)cc1)C(=O)OC[C@@H](NC(=O)[C@@H](CC=C)CC(=O)N(CCO)Cc1ccccc1)c1ccccc1`, the cytotoxicity call was “active”.

With `C[C@@H]1CCCCO[C@H](CN(C)Cc2ccc(Cl)c(Cl)c2)[C@@H](C)CN([C@@H](C)CO)C(=O)c2cc(NC(=O)c3ccccc3)ccc2O1`, the cytotoxicity call is “inactive”.

Take `C[C@@H]1CCCCO[C@@H](CN(C)CC2CCCCC2)[C@@H](C)CN([C@H](C)CO)C(=O)c2cc(NC(=O)Nc3ccccc3)ccc2O1`: the cytotoxicity call is “inactive”.

On to `O=C(C[C@@H]1C[C@H]2c3cc(NC(=O)c4ccc5c(c4)OCO5)ccc3O[C@H]2[C@@H](CO)O1)NCc1ccc(Oc2ccccc2)cc1`, for which the cytotoxicity call is “inactive”.

For the compound `C[C@@H]1CN([C@H](C)CO)C(=O)CCCn2cc(nn2)CO[C@H]1CN(C)S(=O)(=O)c1ccc(Oc2ccccc2)nc1`, the cytotoxicity call was “inactive”.

Turning to `Cc1ccc(S(=O)(=O)Nc2ccc3c(c2)C(=O)N([C@H](C)CO)C[C@H](C)[C@@H](CN(C)Cc2ccc(Cl)c(Cl)c2)O3)cc1`, the cytotoxicity call was “inactive”.

Turning to `C[C@@H]1CN([C@H](C)CO)C(=O)Cc2cc(NS(=O)(=O)c3ccc(Cl)cc3)ccc2O[C@@H]1CN(C)Cc1ccc(Oc2ccccc2)cc1`, the cytotoxicity call was “active”.

As to `C[C@@H]1CCCCO[C@@H](CN(C)C(=O)Nc2cccc3ccccc23)[C@H](C)CN([C@@H](C)CO)C(=O)c2cc(NC(=O)c3ccncc3)ccc2O1`, the cytotoxicity call is “inactive”.

Take `C[C@H]1CN([C@@H](C)CO)C(=O)c2c(c3ccccc3n2C)-c2ccccc2CO[C@H]1CN(C)C(=O)Nc1cccc(Cl)c1Cl`: the cytotoxicity call is “inactive”.

Take `CC(C)N1CCOC[C@@]2(C1)CN(S(C)(=O)=O)CCO2`: the cytotoxicity call is “inactive”.

As for `O=C(CCCCC(=O)N/N=C/c1cc(I)cc(I)c1O)NO`, the cytotoxicity call is “inactive”.

For `COCC#Cc1cnc2c(c1)C(=O)N([C@@H](C)CO)C[C@@H](C)[C@@H](CN(C)S(=O)(=O)c1cn(C)cn1)O2`, the cytotoxicity call was “inactive”.

Take `CO[C@H]1CN(C)C(=O)c2cc(NC(=O)NC(C)C)ccc2OC[C@H](C)N(Cc2ccc(-c3ccccn3)cc2)C[C@@H]1C`: the cytotoxicity call was “inactive”.

Take `O=C(C[C@@H]1C[C@H]2c3cc(NC(=O)Nc4ccccc4F)ccc3O[C@H]2[C@H](CO)O1)NCc1ccc(Oc2ccccc2)cc1`: the cytotoxicity call is “inactive”.

On to `CN(C)CCc1cc(Br)c(OCCCNC(=O)/C=C/c2cc(Br)c(OCCN3CCCC3)c(Br)c2)c(Br)c1`, for which the cytotoxicity call is “active”.

Turning to `C[C@@H]1CCCCO[C@@H](CN(C)C(=O)Nc2ccccc2)[C@H](C)CN([C@H](C)CO)C(=O)c2cc(NC(=O)Cc3ccccc3)ccc2O1`, the cytotoxicity call is “inactive”.

In the case of `CN(C)c1ccc(C(=C2C=CC(=[N+](C)C)C=C2)c2ccc(N(C)C)cc2)cc1.[Cl-]`, the cytotoxicity call was “active”.

For `COc1ccc(S(=O)(=O)N(C)C[C@@H]2OCc3cn(nn3)CCCC(=O)N([C@@H](C)CO)C[C@H]2C)cc1`, the cytotoxicity call was “inactive”.

Regarding `Cc1ccc(S(=O)(=O)N(C)C[C@H]2Oc3ccc(NC(=O)Nc4ccc(C(F)(F)F)cc4)cc3CC(=O)N([C@@H](C)CO)C[C@H]2C)cc1`, the cytotoxicity call is “active”.
